Assay results published in PubChem BioAssay AID720595 (Broad Institute, 2013).
Entries with a potency or affinity are not part of this list. Calls of active or inactive are those of the source.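 The calls were made as follows: active = every repeat test gives a fitted half-maximal cytotoxic concentration no higher than twice the top valid dose; inconclusive = repeats disagree, or a flat partial loss or poor fit; inactive = the rest, including signal rising instead.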

Assay: HEK293T cell cytotoxicity, dose response, cytotoxicity control, CellTiter-Glo luminescence, dry powder, set 2 (AID 720595)

SMILES | outcome
Cc1cccc(NC(=O)CSc2ccc(-c3ccccn3)nn2)c1C | inactive
CC1CC(C)CN(S(=O)(=O)c2ccc(C(=O)Nc3nnc(C4=COCCO4)o3)cc2)C1 (stereo unspecified) | inactive
O=C(Nc1nc(-c2ccncc2)cs1)c1cccc(S(=O)(=O)N2CCOCC2)c1 | inactive
CC1CCN(S(=O)(=O)c2ccc(C(=O)Nc3nnc(C4CC4)o3)cc2)CC1 | inactive
Cc1ccc(C(=O)Nc2nc(-c3ccccn3)cs2)cc1S(=O)(=O)N1CCOCC1 | inactive
Nc1nc(-c2ccccn2)nc(N)c1Cc1ccc(Cl)cc1Cl | inactive
